# Many of the other results were omitted from the sample, so the strongest signals are more common in it than they were.
# Key:
# Test in all cases: glycan array binding signal (z-score within array); higher = stronger binding
# Details in all cases: glycan notation: IUPAC condensed, linker removed
# [1] = target: Fuc(a1-2)Gal(b1-3)GlcNAc6S
# Outline: (§1)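 Columns mapping to the same glycan were averaged after glycan names were converted to IUPAC-condensed notation. The data come from 3228 arrays in the Consortium for Functional Glycomics database, limited to those with an available protein sequence. Binding is reported as a within-array Z-score averaged across arrays of one protein sequence and across linkers.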
# [2] = target: Fuc(a1-2)Gal(b1-4)GlcNAc(b1-3)Gal(b1-4)GlcNAc(b1-2)Man(a1-3)[Fuc(a1-2)Gal(b1-4)GlcNAc(b1-3)Gal(b1-4)GlcNAc(b1-2)Man(a1-6)]Man(b1-4)GlcNAc(b1-4)GlcNAc
# Outline: as §1
# [3] = target: Fuc(a1-2)Gal(b1-4)[Fuc(a1-3)]GlcNAc(b1-2)[Fuc(a1-2)Gal(b1-4)[Fuc(a1-3)]GlcNAc(b1-4)]Man(a1-3)[Fuc(a1-2)Gal(b1-4)[Fuc(a1-3)]GlcNAc(b1-2)Man(a1-6)]Man(b1-4)GlcNAc(b1-4)GlcNAc
# Outline: as §1
# [4] = target: Fuc(a1-2)[Gal(a1-3)]Gal(b1-3)GlcNAc
# Outline: as §1
# [5] = target: Fuc(a1-2)[Gal(a1-3)]Gal(b1-4)GlcNAc(b1-2)Man
# Outline: as §1
# [6] = target: Fuc(a1-2)[Gal(a1-3)]Gal(b1-4)GlcNAc(b1-6)GalNAc
# Outline: as §1
# [7] = target: Fuc(a1-2)[GalNAc(a1-3)]Gal(b1-4)GlcNAc(b1-2)Man(a1-3)[Fuc(a1-2)[GalNAc(a1-3)]Gal(b1-4)GlcNAc(b1-2)Man(a1-6)]Man(b1-4)GlcNAc(b1-4)GlcNAc
# Outline: as §1
# [8] = target: Fuc(a1-2)[GalNAc(a1-3)]Gal(b1-4)GlcNAc(b1-6)GalNAc
# Outline: as §1
# Gal(a1-3)Gal(b1-3)GlcNAc = target: Gal(a1-3)Gal(b1-3)GlcNAc
# Outline: as §1
# [9] = target: Gal(a1-3)Gal(b1-3)GlcNAc(b1-2)Man(a1-3)[Gal(a1-3)Gal(b1-3)GlcNAc(b1-2)Man(a1-6)]Man(b1-4)GlcNAc(b1-4)GlcNAc
# Outline: as §1
# [10] = target: Gal(a1-4)Gal(b1-4)GlcNAc(b1-3)Gal(b1-4)Glc
# Outline: as §1
# Gal(b1-3)Gal(b1-4)GlcNAc = target: Gal(b1-3)Gal(b1-4)GlcNAc
# Outline: as §1
# [11] = target: Gal(b1-3)GlcNAc(a1-6)Gal(b1-4)GlcNAc
# Outline: as §1
# Gal(b1-3)GlcNAc6S = target: Gal(b1-3)GlcNAc6S
# Outline: as §1
# [12] = target: Gal(b1-3)[Neu5Ac(a2-6)]GlcNAc(b1-4)Gal(b1-4)Glc
# Outline: as §1
# [13] = target: Gal(b1-4)GlcNAc(b1-2)[Gal(b1-4)GlcNAc(b1-6)]Man(a1-6)[Gal(b1-4)GlcNAc(b1-2)Man(a1-3)]Man(b1-4)GlcNAc(b1-4)GlcNAc
# Outline: as §1
# Gal(b1-4)GlcNAc6P = target: Gal(b1-4)GlcNAc6P
# Outline: as §1
# [14] = target: Gal3S(b1-3)[Fuc(a1-4)]GlcNAc
# Outline: as §1
# Gal6S(b1-4)Glc = target: Gal6S(b1-4)Glc
# Outline: as §1
# [15] = target: GalNAc(b1-3)Gal(a1-4)Gal(b1-4)GlcNAc(b1-3)Gal(b1-4)Glc
# Outline: as §1
# GalNAc(b1-3)GalNAc = target: GalNAc(b1-3)GalNAc
# Outline: as §1
# GalNAc(b1-3)GlcNAc = target: GalNAc(b1-3)GlcNAc
# Outline: as §1
# [16] = target: Man(a1-2)Man(a1-3)[Man(a1-2)Man(a1-6)]Man(a1-6)[Man(a1-2)Man(a1-2)Man(a1-3)]Man(b1-4)GlcNAc(b1-4)GlcNAc
# Outline: as §1
# [17] = target: Man(a1-3)[Man(a1-6)]Man(a1-6)[Man(a1-2)Man(a1-3)]Man(b1-4)GlcNAc(b1-4)GlcNAc
# Outline: as §1
# [18] = target: Man(a1-3)[Man(a1-6)]Man(a1-6)[Man(a1-3)]Man(b1-4)GlcNAc(b1-4)GlcNAc
# Outline: as §1
# [19] = target: Neu5Ac(a2-3)Gal(b1-3)GlcNAc(b1-3)GalNAc
# Outline: as §1
# [20] = target: Neu5Ac(a2-3)Gal(b1-4)GlcNAc(b1-2)Man(a1-3)[Neu5Ac(a2-3)Gal(b1-4)GlcNAc(b1-2)Man(a1-6)]Man(b1-4)GlcNAc(b1-4)GlcNAc
# Outline: as §1
# [21] = target: Neu5Ac(a2-3)Gal(b1-4)GlcNAc(b1-2)Man(a1-3)[Neu5Ac(a2-3)Gal(b1-4)GlcNAc(b1-2)Man(a1-6)]Man(b1-4)GlcNAc(b1-4)[Fuc(a1-6)]GlcNAc
# Outline: as §1
# [22] = target: Neu5Ac(a2-3)Gal(b1-4)GlcNAc(b1-3)Gal(b1-4)GlcNAc(b1-2)Man(a1-3)[Neu5Ac(a2-3)Gal(b1-4)GlcNAc(b1-3)Gal(b1-4)GlcNAc(b1-2)Man(a1-6)]Man(b1-4)GlcNAc(b1-4)GlcNAc
# Outline: as §1
# [23] = target: Neu5Ac(a2-3)Gal(b1-4)GlcNAc(b1-3)Gal(b1-4)GlcNAc(b1-3)GalNAc
# Outline: as §1
# [24] = target: Neu5Ac(a2-3)Gal(b1-4)GlcNAc(b1-3)[Neu5Ac(a2-3)Gal(b1-4)GlcNAc(b1-6)]GalNAc
# Outline: as §1
# [25] = target: Neu5Ac(a2-3)Gal(b1-4)[Fuc(a1-3)]GlcNAc(b1-3)Gal(b1-4)GlcNAc
# Outline: as §1
# [26] = target: Neu5Ac(a2-3)Gal(b1-4)[Fuc(a1-3)]GlcNAc(b1-3)GalNAc
# Outline: as §1
# [27] = target: Neu5Ac(a2-3)[GalNAc(b1-4)]Gal(b1-4)GlcNAc
# Outline: as §1
# [28] = target: Neu5Ac(a2-6)Gal(b1-4)GlcNAc(b1-2)Man(a1-3)Man(b1-4)GlcNAc(b1-4)GlcNAc
# Outline: as §1
# [29] = target: Neu5Ac(a2-6)Gal(b1-4)GlcNAc(b1-2)Man(a1-3)[Man(a1-6)]Man(b1-4)GlcNAc(b1-4)GlcNAc
# Outline: as §1
# [30] = target: Neu5Ac(a2-6)Gal(b1-4)GlcNAc(b1-2)Man(a1-3)[Neu5Ac(a2-3)Gal(b1-4)GlcNAc(b1-2)Man(a1-6)]Man(b1-4)GlcNAc(b1-4)GlcNAc
# Outline: as §1
# [31] = target: Neu5Ac(a2-6)Gal(b1-4)GlcNAc(b1-2)Man(a1-3)[Neu5Ac(a2-6)Gal(b1-4)GlcNAc(b1-2)Man(a1-6)]Man(b1-4)GlcNAc(b1-4)[Fuc(a1-6)]GlcNAc
# Outline: as §1
# [32] = target: Neu5Ac(a2-6)Gal(b1-4)GlcNAc(b1-2)Man(a1-6)Man(b1-4)GlcNAc(b1-4)GlcNAc
# Outline: as §1
# [33] = target: Neu5Ac(a2-6)Gal(b1-4)GlcNAc(b1-2)Man(a1-6)[Gal(b1-4)GlcNAc(b1-2)Man(a1-3)]Man(b1-4)GlcNAc(b1-4)GlcNAc
# Outline: as §1
# [34] = target: Neu5Ac(a2-6)Gal(b1-4)GlcNAc(b1-2)Man(a1-6)[GlcNAc(b1-2)Man(a1-3)]Man(b1-4)GlcNAc(b1-4)GlcNAc
# Outline: as §1
# [35] = target: Neu5Ac(a2-6)Gal(b1-4)GlcNAc(b1-2)Man(a1-6)[Man(a1-3)]Man(b1-4)GlcNAc(b1-4)GlcNAc
# Outline: as §1
# [36] = target: Neu5Ac(a2-6)Gal(b1-4)GlcNAc(b1-3)Gal(b1-4)GlcNAc(b1-3)[Neu5Ac(a2-6)Gal(b1-4)GlcNAc(b1-3)Gal(b1-4)GlcNAc(b1-6)]GalNAc
# Outline: as §1
# [37] = target: Neu5Ac(a2-6)Gal(b1-4)GlcNAc(b1-3)Gal(b1-4)[Fuc(a1-3)]GlcNAc(b1-3)Gal(b1-4)[Fuc(a1-3)]GlcNAc
# Outline: as §1
# [38] = target: Neu5Ac(a2-6)Gal(b1-4)GlcNAc(b1-3)[Neu5Ac(a2-6)Gal(b1-4)GlcNAc(b1-6)]GalNAc
# Outline: as §1
# [39] = target: Neu5Ac(a2-6)Gal(b1-4)GlcNAc(b1-6)GalNAc
# Outline: as §1
# [40] = target: Neu5Ac(a2-6)GlcNAc(b1-4)GlcNAc(b1-4)GlcNAc
# Outline: as §1
# [41] = target: Neu5Ac(a2-8)Neu5Ac(a2-3)[Gal(b1-3)GalNAc(b1-4)]Gal(b1-4)Glc
# Outline: as §1
# [42] = target: Neu5Gc(a2-3)Gal(b1-4)GlcNAc(b1-3)Gal(b1-4)GlcNAc(b1-2)Man(a1-3)[Neu5Gc(a2-3)Gal(b1-4)GlcNAc(b1-3)Gal(b1-4)GlcNAc(b1-2)Man(a1-6)]Man(b1-4)GlcNAc(b1-4)GlcNAc
# Outline: as §1
binder,measurement,setting,value
SialidaseA (Arthrobacter ureafaciens) (protein) MRSNSTSAPSLVRRAATGVLTCAVSIGLLAGLGLPAQAAPTPPNSPTLPPGSFSETNLAADRTAANFFYRIPALTYLGNDVVLAAWDGRPGSAADAPNPNSIVQRRSTDGGKTWGPVQVIAAGHVADASGPRYGYSDPSYIYDAEANKVFAFFVYSKDQGFGGSQFGNDDADRNVISSAVIESSDAGVTWSQPRLITSVTKPGTSKTNPAAGDVRSNFASSGEGIQLKYGPHKGRLIQQYAGDVRQADGSNKIQAYSVYSDDHGVTWHKGANVGDRMDENKTVELSDGRVLLNSRDNANRGYRKVAVSTDGGATYGPVSQDTELPDPANNGAIARMFPNAAQGSADAKKLIFTNANSKTGRENVSARVSCDDGETWPGVRTIRSGFSAYSTVTRLADGKFGVLYEGNYTDNMPFATFDDAWLNYVCAPLAVPAVNIAPSATQEVPVTVTNQEATTLSGATATVYTPSGWSATTVPVPDVAPGASVTVTVALTAPADASGPRSLNAAFTTADGRVSQFTFTATTPVAPQVGLTITGSAPARDVAANPYQAGDVLGYTLNVKSTANVAANSVPLTGTFDSGFLPPAAPNCRYNNLAAGASYNCTTAKHTITAADMERGYFVPEATFSITSTTTPSLTKTVQFTGAAVALRDGLISADISGARTDVGRDLATRPYAAGELVPYAFTVKNTSPFVEQVVPTAGNFSPFLPAGAGNCRYLSLPAGQSYECATPRHAVTAEEVEQGFFVPDTTWEVSAAGQSTRTYRINGGEVDLLVRDAALSATVVAEWKDADGDRFASAGDPVTFTYTVGNAGNVALTGLEAPDAGISLPFLAPGDTATATREHVLTAADVAGGSLAASAFEATARNGSKEVTATAEGQPLELKVQPAQPSKEPELTVQDLEDQTPPFDLGTAFKYRTGQKVSLAGLEYGQWYYVYLNKTGYRLGWMFPTTGDTVEFILPPEVRNGRDDVVVLDKDGRRVSFDRLQVTPKGEKI,glycan array binding signal (z-score),[1],-0.849
same,glycan array binding signal (z-score),[2],1.3
same,glycan array binding signal (z-score),[3],0.318
same,glycan array binding signal (z-score),[4],-0.478
same,glycan array binding signal (z-score),[5],-0.252
same,glycan array binding signal (z-score),[6],-0.849
same,glycan array binding signal (z-score),[7],-0.021
same,glycan array binding signal (z-score),[8],-0.733
same,glycan array binding signal (z-score),Gal(a1-3)Gal(b1-3)GlcNAc,-0.563
same,glycan array binding signal (z-score),[9],0.062
same,glycan array binding signal (z-score),[10],-0.51
same,glycan array binding signal (z-score),Gal(b1-3)Gal(b1-4)GlcNAc,-0.643
same,glycan array binding signal (z-score),[11],-0.544
same,glycan array binding signal (z-score),Gal(b1-3)GlcNAc6S,-0.625
same,glycan array binding signal (z-score),[12],2.48
same,glycan array binding signal (z-score),[13],-0.46
same,glycan array binding signal (z-score),Gal(b1-4)GlcNAc6P,-0.685
same,glycan array binding signal (z-score),[14],-0.337
same,glycan array binding signal (z-score),Gal6S(b1-4)Glc,-0.719
same,glycan array binding signal (z-score),[15],-0.337
same,glycan array binding signal (z-score),GalNAc(b1-3)GalNAc,-0.689
same,glycan array binding signal (z-score),GalNAc(b1-3)GlcNAc,-0.637
same,glycan array binding signal (z-score),[16],-0.441
same,glycan array binding signal (z-score),[17],-0.172
same,glycan array binding signal (z-score),[18],-0.278
same,glycan array binding signal (z-score),[19],-0.321
same,glycan array binding signal (z-score),[20],-0.915
same,glycan array binding signal (z-score),[21],3.28
same,glycan array binding signal (z-score),[22],0.256
same,glycan array binding signal (z-score),[23],-0.013
same,glycan array binding signal (z-score),[24],1.16
same,glycan array binding signal (z-score),[25],2.56
same,glycan array binding signal (z-score),[26],1.91
same,glycan array binding signal (z-score),[27],0.486
same,glycan array binding signal (z-score),[28],3.4
same,glycan array binding signal (z-score),[29],3.4
same,glycan array binding signal (z-score),[30],2.86
same,glycan array binding signal (z-score),[31],3.44
same,glycan array binding signal (z-score),[32],3.28
same,glycan array binding signal (z-score),[33],3.95
same,glycan array binding signal (z-score),[34],3.32
same,glycan array binding signal (z-score),[35],3.29
same,glycan array binding signal (z-score),[36],3.49
same,glycan array binding signal (z-score),[37],3.65
same,glycan array binding signal (z-score),[38],3.9
same,glycan array binding signal (z-score),[39],-0.534
same,glycan array binding signal (z-score),[40],-0.274
same,glycan array binding signal (z-score),[41],-0.131
same,glycan array binding signal (z-score),[42],1.3
